Four compounds from ChEMBL document CHEMBL5058541 can be followed below.

Holding throughout (conditions): Compound concentration 20.0 uM, Protein concentration 2.0 uM, Result type QC Liability
Assay [1] has as its target Tyrosine-protein kinase ABL1 (Homo sapiens) (UniProt P00519).
The target of assay [2] is Cyclin-dependent kinase 2 (Homo sapiens) (UniProt P24941).
Assay [3] concerns the target Casein kinase I isoform delta (Homo sapiens) (UniProt P48730).
For assay [4], the target named is Glycogen synthase kinase-3 beta (Homo sapiens) (UniProt P49841).
Chain of Glycogen synthase kinase-3 beta (Homo sapiens) (P49841 whole entry, looked up): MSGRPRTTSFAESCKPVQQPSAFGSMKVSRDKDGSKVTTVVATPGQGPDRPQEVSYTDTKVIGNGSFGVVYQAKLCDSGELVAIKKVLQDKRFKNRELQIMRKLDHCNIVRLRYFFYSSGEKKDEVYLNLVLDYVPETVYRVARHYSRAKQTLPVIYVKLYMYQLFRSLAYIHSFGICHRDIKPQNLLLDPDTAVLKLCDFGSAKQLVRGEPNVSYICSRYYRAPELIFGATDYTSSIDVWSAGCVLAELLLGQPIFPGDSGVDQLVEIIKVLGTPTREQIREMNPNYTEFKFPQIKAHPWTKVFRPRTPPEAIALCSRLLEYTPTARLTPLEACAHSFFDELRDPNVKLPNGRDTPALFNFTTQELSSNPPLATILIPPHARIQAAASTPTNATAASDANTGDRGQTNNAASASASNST
The target of assay [5] is Mitogen-activated protein kinase 1 (Homo sapiens) (UniProt P28482).
Chain of Mitogen-activated protein kinase 1 (Homo sapiens) (P28482 whole entry): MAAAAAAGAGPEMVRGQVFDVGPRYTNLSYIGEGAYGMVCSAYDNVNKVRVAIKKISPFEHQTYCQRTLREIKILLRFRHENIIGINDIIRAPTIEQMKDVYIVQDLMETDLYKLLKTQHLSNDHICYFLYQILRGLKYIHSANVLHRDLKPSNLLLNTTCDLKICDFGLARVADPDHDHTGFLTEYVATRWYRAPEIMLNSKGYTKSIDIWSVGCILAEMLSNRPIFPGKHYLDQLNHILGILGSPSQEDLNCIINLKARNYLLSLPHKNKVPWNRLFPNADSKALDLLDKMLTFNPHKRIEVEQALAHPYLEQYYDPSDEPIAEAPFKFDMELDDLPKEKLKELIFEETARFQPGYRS
Assay [6] deals with T1, Aurora kinase A (Homo sapiens) (UniProt O14965).
T1 sequence (whole entry): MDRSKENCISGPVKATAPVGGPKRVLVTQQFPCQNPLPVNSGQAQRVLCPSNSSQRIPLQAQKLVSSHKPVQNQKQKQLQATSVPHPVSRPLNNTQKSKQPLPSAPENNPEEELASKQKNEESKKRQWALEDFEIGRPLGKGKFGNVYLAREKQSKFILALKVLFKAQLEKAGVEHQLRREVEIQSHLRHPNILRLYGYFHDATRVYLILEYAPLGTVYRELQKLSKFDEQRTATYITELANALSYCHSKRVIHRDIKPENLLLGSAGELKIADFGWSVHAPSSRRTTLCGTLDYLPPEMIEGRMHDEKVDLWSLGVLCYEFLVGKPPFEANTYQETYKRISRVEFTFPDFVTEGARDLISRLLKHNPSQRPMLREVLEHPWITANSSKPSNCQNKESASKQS

Chain of Tyrosine-protein kinase ABL1 (Homo sapiens) (P00519 whole entry): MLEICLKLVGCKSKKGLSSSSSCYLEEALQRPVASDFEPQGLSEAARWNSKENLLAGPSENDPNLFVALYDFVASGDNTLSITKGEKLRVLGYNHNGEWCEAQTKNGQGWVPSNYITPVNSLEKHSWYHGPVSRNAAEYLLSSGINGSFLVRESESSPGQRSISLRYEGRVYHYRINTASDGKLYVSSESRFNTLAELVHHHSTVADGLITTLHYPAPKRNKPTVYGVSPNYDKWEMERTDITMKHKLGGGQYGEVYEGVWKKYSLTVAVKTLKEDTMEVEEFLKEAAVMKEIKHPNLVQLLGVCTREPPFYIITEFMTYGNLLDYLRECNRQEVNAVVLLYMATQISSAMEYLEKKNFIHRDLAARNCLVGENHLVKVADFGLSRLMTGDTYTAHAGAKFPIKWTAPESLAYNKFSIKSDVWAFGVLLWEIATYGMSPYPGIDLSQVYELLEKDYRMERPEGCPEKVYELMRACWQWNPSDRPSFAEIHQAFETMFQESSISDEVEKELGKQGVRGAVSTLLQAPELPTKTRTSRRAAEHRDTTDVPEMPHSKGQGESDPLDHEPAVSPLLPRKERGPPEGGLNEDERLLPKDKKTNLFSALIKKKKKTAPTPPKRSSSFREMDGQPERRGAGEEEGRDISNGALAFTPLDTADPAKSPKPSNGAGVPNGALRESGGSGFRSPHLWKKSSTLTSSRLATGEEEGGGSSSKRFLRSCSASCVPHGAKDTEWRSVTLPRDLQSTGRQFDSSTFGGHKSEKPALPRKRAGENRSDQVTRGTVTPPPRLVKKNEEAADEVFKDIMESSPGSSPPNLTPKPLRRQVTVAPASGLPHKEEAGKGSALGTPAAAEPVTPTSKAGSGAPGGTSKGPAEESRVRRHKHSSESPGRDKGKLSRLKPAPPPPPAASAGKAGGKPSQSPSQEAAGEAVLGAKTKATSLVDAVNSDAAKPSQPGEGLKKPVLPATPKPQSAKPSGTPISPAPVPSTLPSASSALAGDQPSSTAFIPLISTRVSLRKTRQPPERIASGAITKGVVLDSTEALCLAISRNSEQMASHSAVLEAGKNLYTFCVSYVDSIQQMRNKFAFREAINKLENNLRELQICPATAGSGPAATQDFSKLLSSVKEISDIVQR
Chain of Casein kinase I isoform delta (Homo sapiens) (P48730 whole entry, looked up, canonical isoform): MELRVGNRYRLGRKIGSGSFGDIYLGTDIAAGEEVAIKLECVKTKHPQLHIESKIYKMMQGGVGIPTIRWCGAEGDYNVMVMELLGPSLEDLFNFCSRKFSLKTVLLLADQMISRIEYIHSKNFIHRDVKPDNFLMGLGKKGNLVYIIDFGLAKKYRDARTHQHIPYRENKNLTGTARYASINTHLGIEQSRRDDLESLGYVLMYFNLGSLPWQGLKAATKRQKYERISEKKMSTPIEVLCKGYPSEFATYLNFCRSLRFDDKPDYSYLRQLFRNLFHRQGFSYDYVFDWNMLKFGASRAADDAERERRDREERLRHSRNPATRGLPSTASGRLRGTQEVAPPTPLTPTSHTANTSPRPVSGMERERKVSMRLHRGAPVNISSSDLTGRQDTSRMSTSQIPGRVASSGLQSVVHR

For `CN(C)C(=O)c1ccc(-c2cc(C(=O)N[C@@H]3CCc4ccccc43)no2)cc1O`, the ΔTm is 0.236 c in assay [1]; -0.0936 c in assay [2]; 0.0788 c in assay [3]; -0.463 c in assay [4]; -0.0605 c in assay [5]; 0.213 c in assay [6].

Turning to `CN(c1ncccc1CNc1ccnc(-c2nc3c(F)c(Cl)ccc3[nH]2)n1)S(C)(=O)=O`, the ΔTm in assay [1] was 1.73 c; in assay [2], 0.96 c; in assay [3], 0.76 c; in assay [4], 0.69 c; in assay [5], 0.36 c; in assay [6] it was 1.93 c.

On to `O=C(NCCCN1CCOC1=O)c1cnc(NCc2cc(Br)ccc2Br)nc1NC1CCCC1`, for which the ΔTm in assay [1] was 0 c; in assay [2], -0.772 c; in assay [3], 0 c; in assay [4], 0 c; in assay [5] it was -0.601 c; in assay [6] it was 0.0724 c.

Turning to `CS(=O)(=O)N1CCCC(NC(=O)[C@H](CCC2CCCCC2)NC(=O)c2ccc(CNC(=O)c3cnc4ccccn34)cc2)C1` (some centres undefined), the ΔTm was 2.13 c in assay [1]; -0.19 c in assay [2]; 0.571 c in assay [3]; -0.0668 c in assay [4]; -0.218 c in assay [5]; 0.119 c in assay [6].
